HCMV inh: human cytomegalovirus inhibition; HFF cells, HCMV-luciferase reporter, 72 h; hits give low values; activity change, negative = inhibition, % at 57.5 µM; 4.5% of 410,000 active; in the data active = activity change below about -60%; inconclusive = no clear call, values can overlap the other calls; inactive = above about -39%
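Human foreskin fibroblasts infected with luciferase-reporter HCMV at MOI 1 PFU/cell, compounds at two doses. Luciferase measured 72 h post infection; normalized to buffer-only basal and Salinomycin (10uM) controls.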
VACV mCherry inh: vaccinia inhibition (mCherry reporter); Vaccinia virus mCherry reporter infection, fluorescence; Potency, µM (series often up to 36.5 µM), for inactives: at the top dose activity change, negative = inhibition, most hits filed as inhibitors; 0.63% of 310,000 active; AID 720579; calls by dose curve; tested in A549 cells; note: potency is the fitted concentration of half-maximal effect; nearly all actives have a fitted effect of over 35% in size
LASV entry inh: Lassa virus entry inhibition. Lassa virus pseudotype entry inhibition, cell reporter. Potency, µM (titrated, usually from 37.9 µM), inactives show at the top dose activity change, negative = inhibition, most hits filed as inhibitors. AID 540256. 1.2% of 300,000 active; calls by dose curve; tested in HEK293 cells; note: potency is the fitted concentration of half-maximal effect; nearly all actives have a fitted effect of over 50% in size
FMDV antiviral: blocks foot and mouth disease virus; 1.2% of 410,000 active; Potency, µM (top dose mostly 57.9 µM), without a hit: at the highest dose activity change, negative = inhibition, actives largely listed as inhibitors; FMDV antiviral cell-based qHTS; calls by dose curve; tested in HEK293T cells; note: read-out not given here; potency is the fitted concentration of half-maximal effect; nearly all actives have a fitted effect of over 45% in size
Marburg entry inh: Marburg virus entry inhibition | 1.8% of 300,000 active | Marburg virus pseudotyped entry inhibition, cell reporter | AID 540276 | Potency, µM (doses to about 37.8 µM), for inactives: at the highest dose activity change, negative = inhibition, hits mostly inhibitors; calls by dose curve; tested in HEK293 cells; note: potency is the fitted concentration of half-maximal effect
Vaccinia Venus: inhibitors of vaccinia virus (Venus reporter); 0.46% of 330,000 active; Potency, µM (titrated, usually from 36.5 µM), inactives show top-dose activity change, negative = inhibition, hits mostly inhibitors; Vaccinia virus Venus reporter expression, fluorescence; calls by dose curve; tested in A549 cells; note: potency is the fitted concentration of half-maximal effect; nearly all actives have a fitted effect of over 30% in size
* = called active by the depositor; i = inactive; ? = inconclusive; / = no result given; ! = a repeat was not active; [ ] = remark or other dose. Most compounds without a hit are left out; they make up all but 6.5% or so of the library. % is set by controls: 0 for no effect and ±100 for the full control effect.

SMILES	HCMV inh	VACV mCherry inh	LASV entry inh	FMDV antiviral	Marburg entry inh	Vaccinia Venus
COc1ccc(N(C(=O)c2ccco2)C(C(=O)NC2CCCCC2)c2ccccc2)cc1 (centres undefined)	-77*	/	?	-1%	1%	-28%
Cc1ccc(C(=O)NCCc2nnc3n2CCN(Cc2cc(C)cc(C)c2)CC3)cc1	/	-14%	/	-12%	/	-10%
CC(C)(C)OC(=O)N1CCC(c2c(C(=O)NCCN3CCC(Cc4ccccc4)CC3)cnn2-c2ccccc2)CC1	?	?	?	?	/	11µM*
O=C(COC(=O)CNC(=O)C1CCCCC1)NC1CCCC1	/	i	/	/	/	-7%
CCN(Cc1ccccc1)S(=O)(=O)c1cc(C(=O)NCC2CCCCC2)ccc1OC	-83*	-7%	?	-29%	?	?
CCN(C(=O)CCS(=O)(=O)c1ccc2c(c1)oc(=O)n2C)c1ccc(OC)cc1	-64*!	-22%	?	-7%	-3%[46.1 µM]	-10%
Cc1cc(C)nc(NS(=O)(=O)c2ccc(NC(=S)NC(=O)C3CCCC3)cc2)n1	29	?	-9%	125%	-9%	10µM*
Cc1csc(NC(=O)CSc2nnc3ncccn23)n1	-87*	/	4%	-12%	4%	/
CCOC(=O)C1CCN(C(=O)Cn2nc(CC)n3c(cc4occc43)c2=O)CC1	8	-7%	?	?	14%[46.1 µM]	2%
COc1cc(/C=N/NC(=O)CCc2ccccc2)ccc1O	32	-11%	2.8µM*	-8%	?	-13%
Cc1ccc(NC(=O)c2ccc3snnc3c2)cc1Cl	2	-1%	4%[46.1 µM]	20%	?	-3%
CCCCc1cc(=O)oc2cc(O)ccc12	-104*	-4%	-11%	-11%	-1%[46.1 µM]	-10%
Cc1ccc(C)c(N2CCN(C(=O)CCC(=O)N3CCOc4ccc(Cl)cc43)CC2)c1	-80*	?	/	-28%	/	?
CC1(C(=O)NCc2ccccc2)CN(S(C)(=O)=O)CC(=O)N1CCCn1ccnc1 (centres undefined)	7	-9%	/	4%	/	0%
Cc1cc(C(C)(C)C)cc(C)c1S(=O)(=O)N1CCN(C(=O)c2cc([N+](=O)[O-])c[nH]c2=O)CC1	-64*	-12%	?	?	-3%[46.1 µM]	-13%
C[C@@H]1Cc2ccccc2N1NC(=O)c1ccc(Cl)c(S(N)(=O)=O)c1	/	/	/	/	5%	/
CCc1ccc(NC(=O)C2CCCN(S(=O)(=O)c3ccc4c(c3)oc(=O)n4C)C2)cc1 (centres undefined)	-16	-9%	0%[46.1 µM]	-2%	-1%[46.1 µM]	-7%
O=C(Cc1ccccc1)Nc1nc(-c2cccc([N+](=O)[O-])c2)cs1	-8	-12%	-4%	-4%	-12%	-2%
COc1ccc(NC(=O)C2CCCN2C(=O)Nc2ccccc2)cc1OC (centres undefined)	36	/	0%	10%	-2%	/
CCCCNc1c(-c2ccc(Sc3ccc(OC)cc3)cc2)nc2cc(C)ccn12	29	?	/	?	/	?
Cc1ccc(CNC(=O)COc2ccc(C(=O)c3ccc(F)cc3)cc2)cc1	-75*	?	?	-22%	-21%	-23%
NC(=S)N/N=C/c1ncc(C(F)(F)F)cc1Cl	/	1.4µM*	?	-16%	?	-22%[7.34 µM]
COc1ccc(C)cc1S(=O)(=O)N1CCN(C(=O)c2ncoc2-c2ccc(C)cc2)CC1	-70*	-25%	?	-20%	2%[46.1 µM]	-17%
CCC(C(=O)Nc1ccccc1Cl)n1nc(C)c2c(C)n(-c3ccccc3)nc2c1=O (centres undefined)	-80*	i	2%[46.1 µM]	-10%	?	-5%
COC(=O)N/N=C/c1cccs1	-26	/	/	3%	/	/
SMILES	HCMV inh	VACV mCherry inh	LASV entry inh	FMDV antiviral	Marburg entry inh	Vaccinia Venus
O=C(/C=C/c1ccco1)Nc1cccc(S(=O)(=O)N2CCOCC2)c1	?	-9%	-3%	-12%	?	-18%
CCCCCC(=O)Nc1cc(S(=O)(=O)O)cc2cc(S(=O)(=O)O)cc(O)c12	-78*	-22%	19%	-17%	?	-12%
COc1ccc(-c2ccc3c(n2)CCCN3S(=O)(=O)c2ccc(C#N)cc2)cc1	-29	/	/	/	/	/
CCC1CN(C(=O)NCc2ccc(C)cc2)c2cc(C)ccc2O1 (centres undefined)	-75*!	-8%	?	-19%	/	-9%
O=Cc1[nH]c2ccccc2c1N(C(=O)CCl)c1ccc([N+](=O)[O-])cc1	-101*	-25%	?	-19%	?	-4%
Cc1ccccc1-c1cccc(CN2CCc3nnc(C(NS(C)(=O)=O)C(C)C)n3CC2)c1 (centres undefined)	/	-5%	/	-3%	/	-5%
Cc1ccc(Cl)cc1N1CCN(C(=O)c2cc3c(=O)n(C)c4ccccc4c3n2C)CC1	-79*	?	/	8.9µM*	/	-25%
CCC(=O)Nc1c(C(=O)Nc2ccc3c(c2)OCCO3)oc2ccccc12	40	i	?	33%	-4%	4%
O=C(Nc1cc(C(F)(F)F)ccc1F)C1CCCCC1	-106*	/	20%	-9%	?	/
CC1CCc2c(sc(NC(=O)COc3ccccc3C(C)(C)C)c2C#N)C1 (centres undefined)	10	?	?	-24%	/	-20%
COc1cc(-c2nccc3[nH]nc(-c4ccccc4)c23)cc(OC)c1OC	-19	/	/	/	/	/
COc1ccccc1NC(=S)N(CCN1CCOCC1)Cc1ccccc1F	-61*	-13%	?	-4%	?	-13%
O=C1OCCC=C1C(O)CCc1ccccc1 (centres undefined)	/	/	/	/	22%[14.2 µM]	/
CC1=NOC(=O)/C1=C/c1ccc(O)cc1	-12	-18%	2%	-10%	4%[46.1 µM]	-6%
Oc1cccc2ccc(/C=C/c3c(F)cccc3Cl)nc12	45	?	18µM*	15%	?	-7%
COc1cc(/C=N/NC(=O)c2ccc(N)cc2)ccc1OC(=O)c1cccc(C)c1	-5	-15%	-15%	0%	1%	-23%
Cc1cccc(NC(=S)N(C)Cc2cn(C)c3ccccc23)c1	-68*	-18%	?	6%	-5%	-26%
CCOC(=O)CCCNC(=O)N1CCc2nc(COc3ccccc3)c3c(c2C1)CO[C@@H](C)C3	/	/	/	/	0%[14.2 µM]	/
COc1ccc(C2NCc3ccc4c(c3-n3cccc32)OCO4)cc1O (centres undefined)	/	/	?	-13%	0.63µM*	?
COC(=O)c1cccc(N2C(=O)C[C@](Sc3ccc(OC)cc3)(C(=O)N3CCN(c4ncccn4)CC3)[C@H]2c2ccc(OC)cc2)c1	-25	/	/	/	/	/
Cc1cc(N2CCOCC2)nc2ccc(NC(=O)CCC(=O)N3CCN(c4ccccc4)CC3)cc12	59	?	?	0%	3%[46.1 µM]	-5%
COc1ccc(-c2csc(NC(=O)c3cccc(N4C(=O)CCC4=O)c3)n2)cc1OC	5	i	-1%	-18%	?	-7%
CC#CC(=O)N[C@H]1CC[C@@]23CCCN2C(=O)CCC[C@H]3[C@H]1Cc1ccccc1	-14	/	/	/	/	/

Screens from PubChem.
